Bioassay records: PubChem BioAssay, National Center for Advancing Translational Sciences (NCATS)
A selection: hits, their analogues and other compounds. The true share with any hit is near 9.2%.
SMN2 splice up – SMN2 splice variant enhancement | AID 1458 | hit rate 2.8% among 210,000 | HEK293 SMN2-luciferase splicing reporter, luminescence, 30-36 h | Potency, µM (top dose mostly 46.1 µM), for inactives: at the highest dose activity change, positive = activation, hits mostly activators; note: % of control where 0% means no effect; nearly all actives have a fitted effect of over 55% in size
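HEK293 cells carry an SMN2 minigene-luciferase reporter in which exon 7 inclusion puts luciferase in frame. Cells were seeded at 2000 cells/well, attached for 10-12 hours, then exposed to compounds for 30-36 hours at 37C before ONE-Glo luminescence.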
ELG1 genotoxic – genotoxicity induction in ELG1-luciferase HEK293T cells. Potency, µM (doses to about 46 µM), without a hit: at the top dose activity change, positive = activation, actives largely listed as activators. hit rate 1.3% among 330,000. HEK293T ELG1-luciferase reporter, luminescence, 16 h; note: % of control where 0% means no effect; nearly all actives have a fitted effect of over 60% in size
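Luminescence read-out: rising ELG1-luciferase signal, reflecting elevated ELG1 protein under genetic stress, flags genotoxic compounds. Cells were treated for 16 hr at 37 °C before ONE-Glo detection.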
NPC1 promoter act – activators of NPC1 promoter. Huh7 NPC1 promoter luciferase reporter, 24 h. Potency, µM (series often up to 9.22 µM), inactives show at the highest dose activation, most hits filed as activators. hit rate 2.4% among 320,000. AID 485313; note: % of control where 0% means no effect; nearly all actives have a fitted effect of over 60% in size
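NPC1 promoter–luciferase Huh7 cells; 24 h compound; luminescence.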
Rab9 promoter act – activates the Rab9 promoter; Huh7 Rab9 promoter-luciferase reporter, luminescence, 24 h; Potency, µM (highest dose often 9.22 µM), for inactives: at the top dose activation, negative = inhibition, hits mostly activators; hit rate 2.8% among 320,000; AID 485297; note: % of control where 0% means no effect; nearly all actives have a fitted effect of over 60% in size
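Luciferase signal after 10 min detection reagent at ambient indicates Rab9 promoter upregulation; stably transfected Huh7 cells were treated 24 h with compound in DMSO at 37 °C, 5% CO2.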
FLuc modulator – counter-screen for miR-21 project: firefly luciferase inhibitors or activators; P08659; purified FLuc, Km substrates, luminescence inhibition; Potency, µM (highest dose often 57.5 µM), for the others: at the top dose activity change, negative = inhibition, most hits filed as inhibitors; hit rate 6.9% among 360,000; AID 588342;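 note: plate controls were vehicle for no effect and reference inhibitor for full effect; nearly all actives have a fitted effect of over 55% in size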
Target sequence (P08659 whole entry, looked up): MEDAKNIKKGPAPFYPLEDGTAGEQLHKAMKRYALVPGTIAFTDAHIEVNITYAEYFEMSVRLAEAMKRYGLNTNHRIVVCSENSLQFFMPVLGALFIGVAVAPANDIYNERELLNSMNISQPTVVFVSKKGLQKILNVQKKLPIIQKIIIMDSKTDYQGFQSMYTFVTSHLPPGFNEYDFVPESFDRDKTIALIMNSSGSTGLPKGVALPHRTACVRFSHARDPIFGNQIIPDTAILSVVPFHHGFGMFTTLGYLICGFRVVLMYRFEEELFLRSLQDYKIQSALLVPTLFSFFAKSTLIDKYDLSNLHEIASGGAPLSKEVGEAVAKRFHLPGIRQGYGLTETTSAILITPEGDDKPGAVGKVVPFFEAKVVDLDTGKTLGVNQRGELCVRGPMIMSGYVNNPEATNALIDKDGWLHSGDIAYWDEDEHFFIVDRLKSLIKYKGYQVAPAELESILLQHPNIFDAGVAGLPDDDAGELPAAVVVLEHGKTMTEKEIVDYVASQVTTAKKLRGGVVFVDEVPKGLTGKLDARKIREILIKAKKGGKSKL
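Purified P. pyralis luciferase, 10 nM final, with Km-level 10 uM D-luciferin and 10 uM ATP in 50 mM Tris acetate pH 7.5, 10 mM Mg acetate, 0.01% Tween-20, 0.05% BSA; 6-point qHTS titration about 60 µM downward; luminescence read.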
ELG1 DNA repair – inhibitors of ELG1-dependent DNA repair in HEK293T cells. HEK293T ELG1-luciferase reporter, luminescence, 16 h; DNA damage induced by 5-fluorouridine. Potency, µM (doses to about 46.1 µM), for the others: at the highest dose activity change, negative = inhibition, most hits filed as inhibitors. hit rate 2.3% among 330,000; note: % is set by controls: 0 for no effect and ±100 for the full control effect; nearly all actives have a fitted effect of over 55% in size
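HEK293T cells expressing luciferase-tagged ELG1 (2,000/well) received 5-Fluorouridine plus compound or DMSO for 16 hr at 37 °C. Luciferase was read by ONE-Glo luminescence after 30 min at room temperature.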
* = called active by the depositor; ? = inconclusive; nt = no result shown; [ ] = dose if it differs, or a comment. Calls come from the whole dose curve; as a rule, active = well fitted curve in the direction sought with a large enough effect; inconclusive = small, poorly fitted or top-dose-only effect, or another doubt; inactive = no such curve, though single readings can be large; an effect the other way counts as inactive or inconclusive. Potency is the fitted concentration of half-maximal effect.

SMILES	SMN2 splice up	ELG1 genotoxic	NPC1 promoter act	Rab9 promoter act	FLuc modulator	ELG1 DNA repair
O=C(Nc1nc(-c2ccc(Oc3ccccc3)cc2)cs1)C1=COCCO1	-61.0%	3.9%	-5.2%	-1.0%	?	?
O=C(CCCOc1ccccc1)Nc1ccc(Cl)c(S(=O)(=O)N2CCOCC2)c1	nt	-4.4%	nt	nt	nt	13µM*
COc1ccccc1/C=C/C(=O)N1CCC(c2ccccc2)C1 (stereo not drawn)	12.6µM*	?	?	?	9.53µM*	?
COC(=O)c1ccc(COc2ccccc2/C=C(\C#N)C(=O)Nc2ccc(C)cc2)cc1	-40.7%	20.6µM*	?	2.82µM*	8.49µM*	?
COc1ccc(Nc2nnc(-c3ccc(C)c(S(=O)(=O)N4CCN(C)CC4)c3)c3ccccc23)cc1	0.1%	nt	nt	nt	16.9µM*	nt
COc1ccc(-c2cc(-c3cc(F)ccc3O)[nH]n2)cc1OC	?	?	3.16µM*	3.98µM*	8.49µM*	?
CC(=O)NC1C(=O)N(CCN2CCOCC2)c2ccc(C)cc21 (stereo not drawn)	nt	-1.1%	-8.2%	11.4%	21.3µM*	16.0%
C/C(=N\OCc1nc2ccccc2c(=O)n1/N=C/c1cc([N+](=O)[O-])ccc1O)c1ccccc1	nt	17.3%	15.9%	13.2%	23.9µM*	?
Cc1cc(C(=O)CSc2nc3ccccc3o2)c(C)n1CC1CCCO1 (stereo not drawn)	-89.0%	2.4%	0.708µM*	0.794µM*	1.35µM*	?
Cn1ccc2cc(-c3csc(N4CCC(C(N)=O)CC4)n3)ccc21	nt	3.0%	2.82µM*	1.26µM*	12µM*	12.2%
COCC(=O)N1CCC(Oc2ccc(C(=O)NCc3cc(C)no3)cc2)CC1	nt	-2.3%	0.4%	3.8%	1.6%	2.0%
CCc1ccc(NC(=O)c2cc3c([nH]c2=O)CC(C)(C)CC3=O)cc1	7.0%	nt	nt	nt	-7.9%	nt
O=C(N/N=C/c1ccco1)Nc1ccccc1	nt	?	3.16µM*	3.98µM*	19µM*	?
CC(C)c1ccc(-c2cc(C(=O)N3CCOCC3)c3cc(Br)ccc3n2)cc1	nt	-9.2%	3.4%	20.7%	9.53µM*	?
COc1cccc(NC(=O)COC(=O)CCCC2=NS(=O)(=O)c3ccccc3N2)c1	nt	-3.9%	3.3%	-4.7%	-18.9%	?
CC(=O)c1ccc(NC(=O)C(NC(=O)c2ccccc2)=C(C)C)cc1	-2.5%	-0.1%	1.2%	-2.8%	-1.0%	11.2%
CCOC(=O)c1nc(NCc2ccccc2)sc1C	nt	11.8%	19.0%	23.9%	?	?
CCOc1ccc(CCNC(=O)c2cc3sc(Cl)cc3n2C)cc1OCC	-22.8%	-4.8%	-4.8%	0.0%	1.0%	-2.8%
COCCNC(=O)c1cc(-c2ccccc2OC)on1	35.6%	?	8.7%	?	21.3µM*	?
CCn1c(SCC(=O)Nc2nc3ccccc3s2)nnc1-c1ccc(Br)cc1	-11.7%	0.5%	-3.4%	-0.2%	0.7%	6.0%
Cc1ccc(C)c2[nH]c(=O)c(CN(CCN3CCOCC3)Cc3nnnn3CC3CCCO3)cc12 (stereo not drawn)	-1.3%	-6.0%	-5.3%	8.5%	0.3%	16.4µM*
O=C(Nc1ccc(Cl)cc1)c1cccc(NC2=NC3CS(=O)(=O)CC3S2)c1 (stereo not drawn)	nt	4.8%	2.1%	-1.1%	?	1.8%
COc1ccc(CN(C)CC(=O)Nc2cc(OC)c([N+](=O)[O-])cc2C)c(OC)c1	-38.2%	-9.0%	-3.2%	-6.8%	4.7%	16.4µM*
Cc1cc(=O)n2[nH]c(=O)c(N=Nc3ccccc3)c2[nH]1	-4.4%	8.6%	-1.1%	-2.1%	?	-7.4%
Cc1ccc(-c2cc(C(=O)NCCc3ccc(S(N)(=O)=O)cc3)c3ccccc3n2)cc1	-2.3%	-8.9%	4.0%	14.5%	6.01µM*	?
SMILES	SMN2 splice up	ELG1 genotoxic	NPC1 promoter act	Rab9 promoter act	FLuc modulator	ELG1 DNA repair
CCCCOC(=O)NS(=O)(=O)c1sc(CC(C)C)cc1-c1ccc(Cn2c(CC)nc3c(C)cc(C)nc32)cc1	-5.3%	-3.4%	-29.9%[46.1 µM]	-43.1%[46.1 µM]	-2.2%	13µM*
Cc1ccc(NC(=O)c2ccccc2NS(=O)(=O)c2ccc(F)cc2)cc1S(=O)(=O)N1CCCCC1	-80.6%	-5.1%	-19.8%	-22.7%	?	?
Cc1ccc2c(c1)cc(C(=O)NCc1ccccc1)n2C	nt	-2.6%	11.9%	19.1%	-8.8%	0.0%
COc1cccc(N2CC(NC(=O)c3ccc(S(=O)(=O)N4CCCCC4)cc3)CC2=O)c1 (stereo not drawn)	nt	nt	nt	nt	1.2%	nt
O=C(Nc1ccc(NC(=O)c2ccc([N+](=O)[O-])cc2[N+](=O)[O-])cc1)c1ccco1	nt	14.9%	1.1%	18.5%	2.4%	?
Cc1nc2c(-c3ccccc3)c(C)nn2c(C)c1CCC(=O)Nc1ccccc1F	6.6%	nt	nt	nt	-7.2%	nt
O=C(NN=C1CCCCCC1)c1cc2ccccc2cc1O	nt	6.5%	-4.0%	7.4%	16.9µM*	6.1%
O=C(O)CCSSCCC(=O)O	1.7%	2.8%	4.9%	-0.9%	-1.0%	13.8%
C=C1C=C(C(F)F)n2ncc(C(=O)Nc3ccccc3OCC)c2N1	nt	nt	nt	nt	0.4%	nt
O=C(NC1CCCCCCC1)NC1CCCCC1	?	?	3.55µM*	3.98µM*	16.9µM*	?
CCn1cc([N+](=O)[O-])c(C(=O)NCc2ccc3c(c2)OCO3)n1	nt	-1.1%	1.8%	-0.8%	3.5%	2.7%
Cc1cc(C)n2nc(C(=O)NCCc3ccccc3)nc2n1	25.7%	23.1µM*	?	22.2%	?	?
NC(=O)CNC(=O)c1ccc(Cl)cc1	nt	0.2%	1.6%	-0.8%	0.4%	-16.4%
CNC(=O)c1ccc2snnc2c1	2.3%	-7.3%	-1.4%	-2.4%	-0.6%	9.4%
COc1ccc(C(=O)Cn2nnc(-c3ccccc3NC(=O)C(F)(F)F)n2)cc1	?	0.8%	-0.4%	9.5%	2.9%	8.0%
FC(F)(F)c1ccccc1NC(=S)N1CCCC1	nt	1.7%	-2.7%	3.0%	0.2%	-5.2%
CCCN1C(=O)/C(=C/c2ccc(N3CCCC3)c(C)c2)NC1=S	-31.7%	2.8%	-0.4%	-0.1%	?	10.3µM*
Fc1ccc(-c2cn3cc(Cc4ccccc4)sc3n2)cc1	6.31µM*	nt	nt	nt	0.12µM*	nt
CCOc1ccc(N=Nc2c(=O)[nH]n3c(=O)cc(C)[nH]c23)cc1	?	?	?	2.82µM*	4.78µM*	?
